MEKK2 mut-MEK5 = signal of MEK5 binding to mutant human MEKK2 PB1 domain; bead flow cytometry, Alexa488-MEK5 binding to MEKK2 mutant; percent response, % at 10 µM; 0.35% of 290,000 active; in the data active = percent response above about 24%, passing the limit was not always enough
GRK2 aptamer HTS = human GRK2 inhibition via aptamer displacement; AID 488847; bead flow cytometry, FAM-aptamer displacement from GRK2; P25098; 0.59% of 330,000 active; inhibition of aptamer binding, % at 10 µM;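 active = inhibition of aptamer binding above 40%, roughly 3 SD of noise, on plates passing a quality check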;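 also: median bead fluorescence of bound FAM aptamer so fluorescent compounds give negative values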
MEKK2 WT-MEK5 = raises or lowers MEK5 binding to wildtype human MEKK2 PB1 domain | Q9Y2U5 | bead flow cytometry, Alexa488-MEK5 binding to MEKK2 WT; actives lie on both sides | binding response (% of control), % at 10 µM | 1.1% of 290,000 active; in the data active = binding response below about 67% or above about 130%
MEKK3 PB1 HTS = MEKK3-MEK5 PB1 interaction, increase or decrease; 1.4% of 290,000 active; binding response (% of control), % at 10 µM; bead-based flow cytometry, Alexa488-MEK5 binding to MEKK3; actives lie on both sides; 0 = blocked by unlabeled MEK5, 100 = vehicle; Q99759;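 active = binding response more than 3 SD above or below the average of its plate-row segment, actives on both sides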;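 also: Alexa488 bead fluorescence after subtracting the streptavidin-only scavenger bead signal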
Target sequence (Q99759 whole entry, looked up): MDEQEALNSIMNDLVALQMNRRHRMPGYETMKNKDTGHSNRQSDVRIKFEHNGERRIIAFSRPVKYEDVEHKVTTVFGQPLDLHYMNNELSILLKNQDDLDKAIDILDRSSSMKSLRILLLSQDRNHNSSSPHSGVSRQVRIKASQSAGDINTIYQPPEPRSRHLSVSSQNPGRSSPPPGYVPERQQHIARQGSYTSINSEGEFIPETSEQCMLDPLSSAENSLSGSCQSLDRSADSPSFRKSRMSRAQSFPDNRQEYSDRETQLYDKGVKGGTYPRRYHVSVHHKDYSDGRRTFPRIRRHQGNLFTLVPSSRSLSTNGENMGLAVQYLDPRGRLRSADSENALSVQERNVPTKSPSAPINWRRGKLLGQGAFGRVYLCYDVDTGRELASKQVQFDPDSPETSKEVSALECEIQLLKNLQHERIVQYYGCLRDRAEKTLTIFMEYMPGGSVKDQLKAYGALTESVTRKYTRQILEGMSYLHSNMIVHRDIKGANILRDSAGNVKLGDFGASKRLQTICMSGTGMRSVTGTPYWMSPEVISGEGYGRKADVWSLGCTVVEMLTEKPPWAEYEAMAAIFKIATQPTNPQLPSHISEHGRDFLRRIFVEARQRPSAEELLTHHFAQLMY
GRK2 inh confirm = human GRK2 inhibition confirmation, cherry pick 1; 4% of 2,000 active; bead-bound GRK2, FAM-aptamer displacement, flow cytometry; shares compounds with GRK2 aptamer HTS; aptamer displacement, % at 10 µM; AID 504451;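 active = aptamer displacement above 40%, near three times the noise of non-fluorescent compounds, on plates passing quality checks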;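 also: negative values mostly reflect intrinsic compound fluorescence rather than true enhancement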
Aptamer quench 1 = fluorescent aptamer quenching in GRK2 counter-screen dose response; Fluorescent RNA aptamer beads, flow cytometry; hits give high values; fluorescence change (kMESF span), kMESF (concentration not given with the values); 110 tested, under 10 active; shares compounds with GRK2 aptamer HTS;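 active = compounds whose bead fluorescence drops by more than 37 kMESF across the dose range, marking them as dye quenchers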
FAM quench CP1 = aptamer fluorescence quenching in GRK2 counter-screen; fluorescence response (% of DMSO), % at 10 µM; shares compounds with GRK2 aptamer HTS; Carboxyfluorescein RNA aptamer on beads, flow cytometry quenching; hits give low values; 2,000 tested, under 10 active;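 active = compounds that quench the bead-bound fluorescent RNA probe, cutting fluorescence to under half of the solvent control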;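 also: counterscreen run without GRK2 so only probe quenching by compound is measured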
GRK2 CP2 = confirmation of human GRK2 inhibitors binding RNA aptamer site. AID 504782. inhibition of aptamer binding, % at 10 µM. shares compounds with GRK2 aptamer HTS. bead-bound GRK2, FAM-aptamer displacement, flow cytometry. 360 tested, under 10 active;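 active = inhibition of aptamer binding above 40%, about triple the noise seen with nonglowing compounds, on plates passing quality control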;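 also: negative values mostly come from compounds that fluoresce themselves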
FAM quench CP2 = quenches fluorescent RNA aptamer, GRK2 hit artifact; 360 tested, under 10 active; shares compounds with GRK2 aptamer HTS; carboxyfluorescein RNA aptamer beads, flow cytometry quenching; hits give low values; fluorescence response vs DMSO, % at 10 µM;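 active = response vs DMSO under 50%, meaning signal dropped by over half, treated as fluorescence quencher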;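 also: labelled aptamer on streptavidin beads without GRK2 as a quench counter-screen; 100% = bead fluorescence of DMSO wells and lower means quenching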
FAM quench DR = quenches fluorescent RNA aptamer, GRK2 hit artifact. shares compounds with GRK2 aptamer HTS. 35 tested, under 10 active. AID 588496. fluorescence ratio to DMSO, % at 11.1 µM. Bead-bound FAM RNA aptamer fluorescence quenching, flow cytometry; hits give low values;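 active = compounds that dim the fluorescent label, raw bead signal shifting by over 33 units between lowest and highest dose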
The depositor's hits bear a star; · = not tested or not shown. Shown are actives, neighbours in structure and some others; about 2.5% of the full set was active somewhere.

SMILES | MEKK2 mut-MEK5 | GRK2 aptamer HTS | MEKK2 WT-MEK5 | MEKK3 PB1 HTS | GRK2 inh confirm | FAM quench CP1 | others
O=C(N/N=C/c1ccc(Br)s1)c1ccccc1[N+](=O)[O-] | 1 | 0 | 103 | 104 | · | ·
CCCCCC/C=C/c1ccc(OC)c([C@H]2[C@H]3C=CC[C@@H](C)[C@@H]3C(=O)N2Cc2ccccc2)c1 | 3 | 1 | 95 | 104 | · | ·
CCc1nnc(NC(=O)c2cccc(S(=O)(=O)N3CCCC3)c2)s1 | -2 | 0 | 101 | 101 | · | ·
Cc1cc(Br)ccc1SCC(=O)OCC(=O)NCc1ccco1 | -3 | 52* | 93 | 91 | 25 | 100
COc1cccc(NC(=S)NNC(=O)CCn2cc([N+](=O)[O-])cn2)c1 | -6 | 3 | 96 | 100 | · | ·
CCN(CC(=O)NCc1ccc(F)cc1)C(=O)C(C)Oc1cccc(Cl)c1 (stereo not given) | · | 79* | · | · | -1 | 101
CSc1ccc(C=O)cc1 | · | 73* | · | · | -14 | 93
CC(C)c1cc(-c2cc(C(=O)NCc3ccccc3)on2)nc(NCC2CC2)n1 | 5 | 0 | 91 | 93 | · | ·
NS(=O)(=O)c1ccc(NC(=O)CSC2=NC(=O)C(c3ccccc3)C(=O)N2)cc1 (stereo not given) | 2 | 100* | 100 | 99 | -1 | 101
COCCCN1C(=O)c2ccc(C(=O)OCC(=O)N(C)c3ccccc3)cc2C1=O | 0 | 1 | 102 | 106 | · | ·
Cc1ccc(CN2CCN(Cc3cnc(N4CCOCC4)s3)CC2CCO)o1 (stereo not given) | 0 | 72* | 110 | 122 | 2 | 95
COc1ccc(C(=O)NCc2ccc3c(c2)cc(C)n3C)cc1OC | -3 | 5 | 99 | 99 | 1 | 96
CCCCC(CC)c1nnc(NC(=O)c2cccs2)s1 (stereo not given) | 6 | · | 104 | 103 | · | ·
CC(=O)Nc1ccc(NC(=O)CSc2nnc(NC(=O)C3CC(=O)N(c4ccc(F)cc4)C3)s2)cc1 (stereo not given) | 6 | 0 | 107 | 102 | · | ·
Cc1cccc(NC(=O)C2CCN(S(=O)(=O)c3cccc4nonc34)CC2)c1 | -1 | 4 | 102 | 102 | · | ·
CC(=O)Nc1ccc(C(=O)CN2C(=O)NC3(CCCc4ccccc43)C2=O)c(F)c1 (stereo not given) | · | 27 | · | · | 0 | 104
CCNc1nc(NCC)n2c(SCC(=O)Nc3ccc(C)c(C)c3)nnc2n1 | · | 78* | · | · | 57* | 155 | Aptamer quench 1=-6.6
O=C(O)c1ccccc1-c1nnc2c(Cl)cc(C(F)(F)F)cn12 | 10 | 7 | 111 | 108 | 2 | 101
Cc1nnc(NC(=O)c2sc3nc(-c4cccs4)cc(C(F)(F)F)c3c2N)s1 | -8 | 4 | 68 | 88 | · | ·
Cn1c(CCN2CCCCC2)nc2cc(NC(=O)COc3ccc(Cl)cc3)ccc21 | 4 | 0 | 114 | 100 | · | ·
CC(C)C(=O)N1N=C(c2ccc(NS(C)(=O)=O)cc2)CC1c1cccs1 (stereo not given) | 1 | 1 | 101 | 101 | · | ·
CCOc1ccc(C2c3[nH]c4ccccc4c3CCN2CCCn2cccn2)cc1 (stereo not given) | 20 | 0 | 123 | 102 | · | ·
CC1CC(C)CN(S(=O)(=O)N2CCCC(C(=O)NCc3ccccc3Cl)C2)C1 (stereo not given) | 2 | 0 | 97 | 102 | -5 | 92
Cc1ccc(-n2ncc3c(NCc4cccnc4)ncnc32)cc1C | -4 | 47* | 92 | 96 | -2 | 104
CCCCN(C(=O)CSc1nnc(-c2ccc(OC)cc2)n1CC)c1c(N)n(Cc2ccccc2)c(=O)[nH]c1=O | 0 | 88* | 103 | 102 | -1 | 100
SMILES | MEKK2 mut-MEK5 | GRK2 aptamer HTS | MEKK2 WT-MEK5 | MEKK3 PB1 HTS | GRK2 inh confirm | FAM quench CP1 | others
CSc1ccc(Cl)c(C(=O)N2CCN(c3ncccn3)CC2)c1 | · | 43* | · | · | · | · | GRK2 CP2=9;FAM quench CP2=101
Cc1ccc([N+](=O)[O-])cc1NC(=S)NC(=O)c1cccs1 | 0 | 62* | 100 | 107 | · | · | GRK2 CP2=5;FAM quench CP2=99
Cc1nc(-c2nc(-c3c(C(=O)NNC(=O)c4ccc(Cl)cc4)noc3C)cs2)cs1 | 2 | 4 | 107 | 103 | · | ·
CCC(CC)C(=O)Nc1nnc(S(=O)(=O)N2CCCC2)s1 | 2 | 5 | 102 | 100 | · | ·
O=C(COC(=O)c1cc2c(s1)CCC2)Nc1ccc(F)cc1 | -1 | 36 | 99 | 104 | · | ·
CCN(/N=C/c1ccc(Cl)cc1)c1cc(=O)n(C)c(=O)[nH]1 | 3 | 92* | 93 | 100 | -8 | 95
O=C(C1CCCCC1)N1CCN(C(=O)C2CCCCC2)CC1 | 7 | 0 | 107 | 101 | · | ·
O=C(Nc1ccc(Cl)cn1)c1ccc(-c2cc(Cl)ccc2Cl)o1 | · | 42* | · | · | · | · | GRK2 CP2=-26;FAM quench CP2=100
Cc1cccc2sc(NC(=O)CN3C(=O)NC4(CCCC4)C3=O)nc12 | -6 | 2 | 95 | 97 | · | ·
CSc1ccccc1C(=O)Nc1cccc(C)c1 | 8 | 97* | 109 | 111 | 0 | 94
COCCN(C(=O)c1ccccc1Oc1ccccc1)c1c(N)n(CC(C)C)c(=O)[nH]c1=O | · | 41* | · | · | 0 | 98
Cc1ccc(CN2CCN(CC(C)C)C(CCO)C2)s1 (stereo not given) | 0 | 97* | 100 | 104 | -1 | 98
COCc1cc(C)nc(OCC(=O)N/N=C/c2ccc(O)cc2O)c1C#N | -3 | 0 | 89 | 93 | · | ·
O=C(Cc1csc(Nc2nc(=S)[nH]c3ccccc23)n1)NCc1ccc(Cl)cc1 | 3 | 0 | 99 | 95 | · | ·
O=C(Cc1ccccc1)NS(=O)(=O)c1ccc(N=NN2CCOCC2)cc1 | -2 | 26 | 99 | 101 | -3 | 99
O=[N+]([O-])c1ccc(CSc2nc3ccccc3o2)cc1 | -5 | 1 | 91 | 94 | · | ·
O=C(NC(NC(=S)Nc1ccccc1O)C(Cl)(Cl)Cl)c1ccco1 (stereo not given) | 0 | 1 | 101 | 116 | · | ·
Cc1cc(OCC(=O)Nn2cnnc2)ccc1Br | -5 | 71* | 91 | 89 | 6 | 98

Screens: PubChem, NMMLSC
